The list shows a part of the results. The source made the active and inactive calls. Rule as the data show it: active = response above about 24%; inactive = the rest.
Assay: yeast V-ATPase proton pumping modulators, confirmation, S. cerevisiae, pH-sensitive GFP, second cherry-pick (AID 602197);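 also: plate controls were vehicle wells for no effect and positive control wells for full effect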
Settings: S. cerevisiae pHLuorin cytosolic pH, V-ATPase proton transport; at 10 µM; hits give high values
In the case of `O=C(O/N=C(/c1ccccc1)c1ccncc1)c1ccccc1[N+](=O)[O-]`, the response was 4.81% (inactive). In the case of `O=C(NCC1CCCCC1)c1cc(S(=O)(=O)N2CCCCC2)ccc1N1CCOCC1`, the response was -0.11% (inactive). For `COc1ccc(N2CCN(C(=O)/C(C#N)=C/c3ccccc3)CC2)cc1`, the response was -3.48% (inactive). In the case of `CCOC(=O)CNC(=O)CSc1nnc(COc2ccc(Cl)cc2)n1CC`, the response was -1.08% (inactive). In the case of `O=C(C1=C[C@H](C2CC2)C[C@H](OCc2ccc(CO)cc2)O1)N1CCN(Cc2ccccc2)CC1`, the response was 1.94% (inactive). With `O=C1Oc2ccccc2C(=O)/C1=C/c1ccccc1O` the response was 91.4% (active). With `Cc1cc(OC(=O)c2ccccc2)c([N+](=O)[O-])c(=O)[nH]1` the response was 1.38% (inactive). For `COC(=O)c1cc(Oc2ccc(S(=O)(=O)N3CCOCC3)cc2[N+](=O)[O-])cc(C(=O)OC)c1`, the response was 0.18% (inactive). With `CC(=O)N1CCC(N(C(=O)Nc2ccc(Cl)cc2)C(C)C)CC1` the response was 2.59% (inactive). For `CCOC(=O)COc1cc(O)c2c(=O)cc(-c3ccccc3)oc2c1`, the response was -3.04% (inactive). For `N#C/C(C(=O)N1CCOCC1)=C1/SC(Cc2ccc(F)cc2)C(=O)N1c1ccccc1` (stereo not drawn), the response was 5.79% (inactive). In the case of `COC(=O)c1c(-c2ccc(C)cc2)csc1N`, the response was 0.92% (inactive). For `Cc1ccc2nc(-c3ccncc3)cc(C(=O)Nc3ccc(OC(F)F)cc3)c2c1`, the response was 2.3% (inactive). In the case of `COc1ccc2nc(N3CCN(C(=O)c4ccc([N+](=O)[O-])o4)CC3)sc2c1`, the response was 36% (active). In the case of `Nc1ccc(C(=O)NCc2ccccc2)cc1`, the response was -2.67% (inactive). For `Cc1cc(=O)[nH]c(N/N=C/c2c(C)nn(-c3ccccc3Cl)c2Cl)n1`, the response was -0.02% (inactive). For `O=S1(=O)C=C(SCCN2CCCC2)c2ccccc21`, the response was -0.88% (inactive). For `OCc1nc(CO)n(Cc2ccccc2)n1`, the response was -7.16% (inactive). For `Cc1occc1C(=O)Nc1nnc(C2CCCCC2)s1`, the response was 3.1% (inactive). In the case of `CC1=NN(c2ccc(Cl)c(C(=O)O)c2)C(=O)/C1=C/c1ccc(-c2ccccc2[N+](=O)[O-])o1`, the response was 1.31% (inactive). For `CCOC(=O)N1CCN(CC(=O)n2c(C)c(C)c3ccccc32)CC1`, the response was 1.66% (inactive). With `Cc1cc(CO)nn1-c1ccc([N+](=O)[O-])cc1` the response was 2.63% (inactive). With `CCCc1cc(=O)[nH]c(SCc2ccc(C#N)cc2)n1` the response was 1.04% (inactive).

Reference: PubChem BioAssay AID602197 (NMMLSC, 2012)
